# From PubChem
# IMPase cell inh – IMPase inhibition in cells. P97697. CHO-M1 cells, IP1 accumulation, HTRF TR-FRET ratio. inhibition (IP1 accumulation), % at 46.1 µM. 120,000 tested, under 10 active; active means well fitted curve in the direction sought with a large enough effect in the signal ratio, not every such curve was filed as active; inconclusive means small, poorly fitted or top-dose-only effect, or a change in a side signal; inactive means no such curve, though single readings can be large or run the other way; the % refers to the signal ratio;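 further: cells stimulated with carbachol in lithium chloride buffer; plate controls were DMSO basal wells for no effect and reference inhibitor wells for full effect; higher means more IMPase inhibition seen as more IP1 and lower FRET ratio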
# Target sequence (P97697 whole entry, looked up): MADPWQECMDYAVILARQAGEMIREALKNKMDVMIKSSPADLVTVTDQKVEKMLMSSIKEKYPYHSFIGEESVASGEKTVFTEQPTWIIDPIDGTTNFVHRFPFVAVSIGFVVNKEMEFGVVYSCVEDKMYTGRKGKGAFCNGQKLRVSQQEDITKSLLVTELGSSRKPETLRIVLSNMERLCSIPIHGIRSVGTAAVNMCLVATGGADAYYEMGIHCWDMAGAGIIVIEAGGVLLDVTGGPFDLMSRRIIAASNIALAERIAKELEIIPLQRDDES
#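 Measured: the HTRF emission ratio (665/620 nm) plus the 620 nm donor channel, each fitted to the Hill equation to give AC50. Cells were CHO-M1 given compounds up to 46 uM and a 30 min carbachol stimulation at 37C.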
# HPGD inh – HPGD (human) dehydrogenase inhibition. purified HPGD, NADH fluorescence kinetic, PGE2 substrate. Potency, µM, for inactives: at the highest dose activity change, negative = inhibition, actives largely listed as inhibitors. 150,000 tested, 4.3% active; further: potency means the concentration at half of the fitted maximal effect
# Target sequence (P15428 whole entry, looked up): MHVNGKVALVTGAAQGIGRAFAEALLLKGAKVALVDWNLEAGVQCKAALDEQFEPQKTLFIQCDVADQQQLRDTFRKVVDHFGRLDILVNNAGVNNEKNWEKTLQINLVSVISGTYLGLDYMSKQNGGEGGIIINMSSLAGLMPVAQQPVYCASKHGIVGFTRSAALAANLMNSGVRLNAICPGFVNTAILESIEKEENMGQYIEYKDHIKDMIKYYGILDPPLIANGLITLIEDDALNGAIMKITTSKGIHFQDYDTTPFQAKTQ
#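 NADH formation kinetics: reaction with 30 uM PGE2 and 1 mM NAD+ (final), 20 nM enzyme, Tris-HCl pH 8 with Tween 20, after 15 min compound preincubation at room temperature. Fluorescence change, last versus first of five reads.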
# ALDH1A1 block – inhibitors of human aldehyde dehydrogenase 1A1; Purified ALDH1A1, NADH fluorescence, propionaldehyde substrate; Potency, µM (titrated, usually from 75.3 µM), for inactives: top-dose activity, negative = inhibition, hits mostly inhibitors; 220,000 tested, 7.3% active; AID 1030; P00352;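 further: potency means the concentration at half of the fitted maximal effect; plate controls were no enzyme wells and a reference inhibitor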
# Numbers without * were called inactive; ? = inconclusive; nt = no result shown; ! = not active in a repeat; [ ] = another dose, or the depositor's remark. Most compounds without a hit are left out; they make up all but 9% or so of the library. Unless noted, the call rests on the fitted dose curve; in most records, active means well fitted inhibition curve with a large enough effect (not every such curve was filed as active); inconclusive means small, poorly fitted or top-dose-only effect, or another doubt; inactive means no such curve, though single readings can be large or run the other way. Unless noted, on the % scale 0 is the no-effect control and ±100 the full control effect.
SMILES,IMPase cell inh,HPGD inh,ALDH1A1 block
COCCNC(=O)/C(C#N)=C/c1cc(C(C)C)c(OC)cc1C,nt,nt,-12%
O=C(c1ccco1)N1CCN(CCCCOc2ccc(F)cc2)CC1,nt,-8%,1%
COc1ccc2c(C=O)cn(C)c2c1,nt,nt,2.2µM*
COc1ccc(Nc2nc(CN3CCOCC3)nc3sc4c(c23)CCC(C)C4)cc1OC (stereo unspecified),nt,-4%,10%
O=C(c1ccc2ccccc2c1)N1CCN(c2ccc([N+](=O)[O-])c(N3CCOCC3)c2)CC1,-2,-17%,?
NS(=O)(=O)c1ccc(CNC(=O)c2cc(-c3ccccn3)nc3ccc(Cl)cc23)cc1,nt,nt,2%
Cc1ccc(N2C(=O)CC(SCC(=O)Nc3ccc(S(N)(=O)=O)cc3)C2=O)cc1 (stereo unspecified),nt,nt,14µM*
CCOC(=O)C/C(N)=N/N(C)c1ncc(C(F)(F)F)cc1Cl,nt,nt,0%
Cc1cc(C)n2nc(CCCO)nc2n1,nt,nt,7%
CCN(C(=O)CSc1nnc(-c2cccs2)o1)C1CCS(=O)(=O)C1 (stereo unspecified),nt,nt,-12%
COC(=O)COc1ccc2c(-c3cccc([N+](=O)[O-])c3)cc(=O)oc2c1,6,-17%,?
COc1ccc(C2C3=C(CC(C)(C)CC3=O)OC(N)=C2[N+](=O)[O-])cc1 (stereo unspecified),nt,-12%,19µM*
Cn1ccnc1SCCNC(=O)CCc1nnc(CCc2ccccc2)o1,nt,nt,-1%
CCc1cc2c(=O)n(CCC(C)C)c(=S)[nH]c2s1,nt,nt,16µM*
C[C@@H]1C[C@H]2[C@@H]3CCC4=CC(=O)C=C[C@]4(C)[C@@]3(F)[C@@H](O)C[C@]2(C)[C@H]1C(=O)CO,nt,-10%,-4%
CC1(C)CN=c2s/c(=C\c3ccc(Cl)cc3)c(=O)n2C1,nt,nt,2.2µM*
CC(=O)c1cccc(NC(=O)Cn2nc(-c3ccc(Cl)cc3)ccc2=O)c1,nt,nt,7.9µM*
CCCCNC(=O)[C@@H]1Cc2ccccc2N1C(=O)[C@H](N)CC,6,-10%,?
Cn1cccc1C(=O)N1CCC[C@@]2(CCN(Cc3ccc(C#N)cc3)C2)C1,nt,-15%,?
Cc1ccc(S(=O)(=O)N2CCN(S(=O)(=O)N3CCOCC3)CC2)cc1C,-2,-11%,9%
CCOC(=O)CNc1c(-c2ccc(O)cc2)nc2ccc(Cl)cn12,14,-30%,7.1µM*
O=C(NCCCN1CCOCC1)c1ccc(CNS(=O)(=O)c2ccc(Br)cc2)cc1,nt,-10%,22µM*
COc1ccc(-c2nn3c(-c4ccccc4C)nnc3c3ccccc23)cc1,-2,nt,nt
Cc1ccc(S(=O)(=O)Nn2c(C)ccc2C)cc1,7,?,?
N=C(N)SCCc1ccc(OCc2ccc([N+](=O)[O-])cc2)cc1,9,-12%,?
SMILES,IMPase cell inh,HPGD inh,ALDH1A1 block
CS(=O)(=O)Nc1ccc(C(=O)NCC2CCCO2)cc1 (stereo unspecified),-2,-11%,7%
CC(=O)Cc1nsc(NC(=O)c2cc(-c3cccc(C(F)(F)F)c3)oc2C)n1,1,0%,12%
O=C(CNC(=S)NC(=O)c1ccc(F)cc1)c1ccccc1,nt,-3%,?
COc1cccc(CC2(CO)CCCN(Cc3ccc4c(c3)OCCO4)C2)c1 (stereo unspecified),nt,nt,0%
COc1cc(OC)c(C2=NOC(C(=O)N3CCN(C(=O)c4ccco4)CC3)C2)cc1Cl (stereo unspecified),nt,nt,-12%
Cc1cc(C)c(NC(=O)C2CCCCN2C)c(C)c1 (stereo unspecified),1,-8%,-3%
O=[n+]1c2c(n([O-])c3cc(Br)ccc31)CCCC2,5,-10%,-6%
CCSc1nnc(NC(=O)[C@H](C)N2C(=O)C3CC=CCC3C2=O)s1 (stereo partly specified),nt,nt,-2%
Cc1nn(-c2ccccc2)c(OC(=O)c2ccc(Br)cc2)c1S(=O)(=O)c1ccccc1,6,nt,nt
N#Cc1c(NC(=O)c2ccc(Cn3cc(Br)cn3)o2)sc2c1CCCCC2,7,-24%,?
O=S(=O)(Nc1ccc(S(=O)(=O)Nc2nccs2)cc1)c1ccc2c(c1)OCCO2,0,-20%,13µM*
Cc1ccccc1-n1ncc2c(SCC(=O)N3c4ccccc4CC3C)ncnc21 (stereo unspecified),4,3%,14µM*
CCN(CC)CCNC(=O)c1c(C)n(-c2ccccc2)c2cc(Br)c(OC)cc12,6,-6%,0.63µM*
OCCNc1ccc(Cl)cc1,0,-13%,3%
O=C(CSCc1ccccc1Cl)NNC(=S)Nc1ccccc1,-1,-21%,14µM*
COC(=O)Cn1c(C(=O)N2CCCC2)cc2c1C[C@H]1CN(C(=O)c3ccccc3)[C@@](Cc3ccccc3)(C(=O)OC)[C@@H]21,nt,-2%,-7%
CCCn1c(Sc2nc3c(c(=O)[nH]c(=O)n3C)n2CCC)nc2c1c(=O)[nH]c(=O)n2C,5,14µM*,-9%
Cc1ccc(OCC(=O)N2CCOCC2)cc1C,nt,-13%,-5%
CC1(C)CC(=O)C(C(=O)c2ccccc2)C(=O)C1,nt,nt,6%
O=C(NCCN1CCCCCC1)C1CCC(CNS(=O)(=O)c2cccc3cccnc23)CC1 (stereo unspecified),8,-15%,13µM*
CC(C)=NOc1cc(NC(=O)CCl)cc([N+](=O)[O-])c1,nt,-10%,0.18µM*
COc1ccc(C(=O)OC2CC3CC[C@H](C2)N3C(C)=O)cc1OC (stereo partly specified),nt,0%,9%
O=[N+]([O-])c1cc(C(F)(F)F)ccc1N1CCC(O)CC1,nt,nt,11µM*
O=C(NCc1ccccn1)c1ccc2ccccc2n1,1,-17%,-6%
O=C(Cc1ccccc1)NNC(=O)Nc1cccc(Cl)c1,-10,-7%,5%
SMILES,IMPase cell inh,HPGD inh,ALDH1A1 block
O=C(/C=C/c1ccc(O)c(O)c1)OC1C[C@](O)(C(=O)O)C[C@@H](O)[C@H]1O (stereo partly specified),nt,-12%,24µM*!
CC12CCC(C(=O)NCc3ccc4c(c3)OCO4)(OC1=O)C2(C)C (stereo unspecified),1,32µM*,?
Cc1ccsc1C1C2=C(CCCC2=O)Nc2ncnn21 (stereo unspecified),1,-23%,?
Cc1cnc(CNc2ccnc(-c3ccc(C(=O)N(C)C)cc3)n2)cn1,nt,5.6µM*,-6%
CCCCN1C(=O)C(O)(CC(=O)c2ccco2)c2cc(Br)ccc21 (stereo unspecified),4,2%,8.9µM*
Cc1cc(S(=O)(=O)N2CCN(c3ccccc3O)CC2)c(C)s1,0,-6%,?
Clc1ccccc1C1SCC2Nc3ccccc3CN21 (stereo unspecified),-2,-6%,3%
Cc1c(C(=O)Nc2ccc3c(c2)CCC3)cccc1[N+](=O)[O-],nt,-26%,9.5µM*
O=[N+]([O-])c1cc2c(c(CSc3nnc(Nc4ccccc4)s3)c1)OCOC2,10,-20%,-1%
N#CC1=C(N)SC(N)=C(C#N)C1c1ccnc2ccccc12,-11,16µM*,?
COc1ccccc1N1C(=O)CSC1=NC(=O)c1ccccc1,nt,nt,-2%
COCCOC(=O)C1=C(C)NC(=O)NC1c1cn(-c2ccccc2)nc1-c1ccccc1 (stereo unspecified),3,nt,nt
C=CCNC(=S)Nc1ccc2nsnc2c1,nt,-11%,-6%
COC(=O)C1=NNC2C(=O)N(c3ccc(C)cc3)C(=O)C12 (stereo unspecified),nt,nt,2%
CCCCNC(=O)c1onc(CSc2ccc(F)c(F)c2)c1C(=O)O,6,-27%,7%
O=C(NNC(=S)Nc1ccccc1)c1ccc2ncccc2c1,nt,nt,22µM*
